Source: PubChem (National Center for Advancing Translational Sciences (NCATS))
YjeE inh: displaces an ADP probe from E. coli YjeE (TsaE). purified YjeE enzyme, qHTS inhibition assay. P0AF67. 71,000 compounds, 0.05% hits. Potency, µM. AID 605
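Fluorescence polarization of a BODIPY Texas Red–ADP probe (2 uM) bound to purified YjeE (10 uM) was read after 15 min room-temperature incubation with compounds. Loss of polarization marks inhibitors; ADP serves as titrated control.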
Hsp90 Hop PPI: changes Hsp90-Hop TPR2A binding signal, up or down; AlphaScreen TPR2A-His6 binding biotin-Hsp90 C-terminal peptide; Potency, µM (titrated, usually from 57 µM), inactives show top-dose activity change, negative = inhibition; 71,000 compounds, 0.44% hits; AID 595; active = well fitted curve in either direction with a large enough effect; inconclusive = small, poorly fitted or top-dose-only effect, or another doubt; note: potency is the fitted concentration of half-maximal effect; % is set by controls: 0 for no effect and ±100 for the full control effect
BRCT PPI red: BRCT-phosphoprotein interaction inhibition (red fluorophore) | P38398 | BRCT-phosphopeptide binding, red fluorescence polarization | Potency, µM (titrated, usually from 76.9 µM), inactives show at the highest dose activity change, negative = inhibition, most hits filed as inhibitors | 75,000 compounds, 0.03% hits | AID 892; note: % is set by controls: 0 for no effect and ±100 for the full control effect
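Fluorescence polarization: 100 nM His-tagged BRCA1 BRCT with 100 nM TAMRA-labelled phospho-BACH1 decapeptide, phosphate buffer pH 7.3 with 150 mM NaCl, DTT, 0.01% Tween 20; 12 min RT. Binding inhibition seen as FP decrease.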
TSHR ag: TSH receptor (human) agonism | 73,000 compounds, 0.48% hits | Potency, µM (top dose mostly 57.1 µM), for inactives: top-dose activation, hits mostly activators | P16473 | HEK293-CNG-TSHR cells (CNG channel as cAMP sensor), membrane potential dye, cAMP; active = well fitted activation curve with a large enough effect in the main read-out, with a control signal flat, not every such curve was filed as active; inconclusive = small, poorly fitted or top-dose-only effect, or a change in a side signal; inactive = no such curve, though single readings can be large or run the other way; % of control where 0% means no effect;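 note: the control signal comes from parental cells without the receptor; potency is the fitted concentration of half-maximal effect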
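HEK 293 cells stably expressing TSHR and a cAMP-gated CNG channel; parental CNG-only cells as counterscreen. Cells preloaded 60 min with membrane potential dye plus 100 uM RO 20-1724, then compound 30 min; fluorescence read at 590 nm.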
BRCT PPI green: BRCA1 BRCT-phosphoprotein interaction inhibition; BRCA1 BRCT-phosphopeptide binding, green fluorescence polarization; AID 875; P38398; Potency, µM (top dose mostly 76.9 µM), inactives show top-dose activity change, negative = inhibition, usual class: inhibitors; 75,000 compounds, 0.05% hits;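 note: potency is the fitted concentration of half-maximal effect; plate controls were peptide without protein for full effect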
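Fluorescence polarization: His-tagged BRCT (~35 kDa BRCA1 C-terminus, 250 nM) bound to 100 nM fluorescein-labeled phosphorylated 10-aa BACH1 peptide, pH 7.3 phosphate buffer with DTT and Tween 20. Compounds incubated 12 min at room temperature; inhibition read as lowered polarization.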
HEK293 cAMP ctrl: counter-screen for TSHR agonists: cAMP increase in parental HEK293. AID 938. 73,000 compounds, 2.5% hits. Potency, µM (series often up to 57.1 µM), for the others: at the highest dose activation, usual class: activators. parental HEK293 CNG cAMP sensor, membrane potential fluorescence; note: potency is the fitted concentration of half-maximal effect; % of control where 0% means no effect; nearly all actives have a fitted effect of over 55% in size
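Parental HEK 293 cells stably expressing a modified CNG channel (no TSHR) report cAMP rise as membrane depolarization. Membrane potential dye with 100 uM RO 20-1724 was loaded for 60 min at room temperature, then compound added for 30 min; fluorescence read at 590 nm.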
* = called active by the depositor; i = inactive; u = inconclusive; x = no result given; [ ] = remark or other dose. Shown are actives, neighbours in structure and some others; about 3.3% of the full set was active somewhere. Unless noted, calls come from the whole dose curve; as a rule, active = well fitted curve in the direction sought with a large enough effect; inconclusive = small, poorly fitted or top-dose-only effect, or another doubt; inactive = no such curve, though single readings can be large; an effect the other way counts as inactive or inconclusive.

SMILES | YjeE inh | Hsp90 Hop PPI | BRCT PPI red | TSHR ag | BRCT PPI green | HEK293 cAMP ctrl
COc1ccccc1CNc1ncnc2ccc(-c3cccc(NS(C)(=O)=O)c3)cc12 | i | -14% | 4% | 27% | -1% | 16%
O=C1C2=C(Nc3ccccc3SC2c2ccco2)c2ccccc21 (configuration not stated) | i | u | -1% | 2µM* | -2% | -23%
CNc1ncnc2ccc(-c3ccccc3CN(C)C)cc12 | i | -3% | 2% | 11% | 1% | 6%
Cn1c(-c2nc(-c3ccccc3)cs2)nc2ccccc21 | x | x | -4% | x | 40µM* | x
COc1ccc(/C=N/n2c(SC)nnc2-c2ccccc2)cc1C | i | -1% | 0% | u | 6% | 25µM*
Cc1nc(NCc2ccccc2)c2nc(-c3ccccc3)n(CCN3CCCC3)c2n1 | i | -5% | 0% | u | 0% | u
COC(=O)[C@@]1(C)C=C[C@@H](Cc2ccccc2)N1C(=O)c1ccccc1 | i | 2% | 1% | u | -2% | 20µM*
O=C(CN1CCN(C2CCCCC2)CC1)Nc1ccccc1-c1ccccc1 | i | -3% | 0% | u | -1% | 16µM*
COC(=O)[C@@]1(Cc2ccc(F)cc2)[C@H]2c3cc(C(=O)N4CCCC4)n(Cc4ccc(S(C)(=O)=O)cc4)c3C[C@H]2CN1C(=O)c1ccccc1 | i | -16% | -3% | u | 5% | 16µM*
O=C(O)/C=C\C(=O)Nc1ccc2c(c1)-c1ccccc1C2 | i | 0%[11 µM] | 1%[15.4 µM] | -2%[11.4 µM] | 0%[15.4 µM] | -3%[11.4 µM]
Cc1nnc(SCC(=O)c2c(N)n(C)c(=O)n(C)c2=O)[nH]c1=O | i | -1% | 0% | 2% | -2% | 13%
CCC(C)(C)n1nnnc1C(c1ccncc1)N1CCN(c2cccc(OC)c2)CC1 (configuration not stated) | i | -5% | -1% | u | -3% | 2.5µM*
COCCNc1ccnc(-c2ccccc2C(F)(F)F)n1 | i | -3% | 0% | -4% | -1% | 15%
Cc1cc(OCc2ccc(F)cc2)nc(-c2ccccc2O)n1 | i | 25µM* | 0% | x | -2% | 26%
COC(=O)[C@@]1(Cc2ccc(F)cc2)[C@H]2c3cc(C(=O)N4CCCC4)n(Cc4cccc5ccccc45)c3C[C@H]2CN1C(=O)c1ccccc1 | i | -18% | 0% | u | 1% | u
CCOC(=O)N1CCN(C(=O)c2ccccc2-c2ccccc2)CC1 | i | 0% | 0% | 21% | 1% | 19%
COC(=O)C1=NOC2(C=C(Br)C(OC)=C(Br)C2=O)C1 (configuration not stated) | x | x | -2%[15.4 µM] | -2%[11.4 µM] | -1%[15.4 µM] | 4%[11.4 µM]
Cc1cc(OCC(=O)NCc2nc(-c3ccccc3)no2)c(C)cc1Br | i | -1% | -1% | u | -2% | 32µM*
COCCn1c(=O)c(-c2ccc(OC)cc2)nc2cnc(Nc3cccc(OC)c3)nc21 | i | -4% | -1% | -4% | 32% | 12%
CC1CN(c2oc(-c3ccco3)nc2S(=O)(=O)c2ccccc2)CC(C)O1 (configuration not stated) | i | 0% | 0% | 25µM* | -3% | 27%
COc1ccc(-n2c(=O)c(C)nc3cnc(Oc4cccc(Cl)c4)nc32)cc1 | i | -4% | -1% | u | 2% | 16µM*
c1ccsc1 | i | 0% | 0% | u | -1% | u
CCOC(=O)C1=C(C)NC(C)=C(C(=O)OCC)C1c1ccc(O)cc1 | i | -2% | 0% | u | -3% | u
O=C(CSc1nnc(-c2ccc(Br)o2)n1Cc1ccccc1)c1ccccc1F | i | -7% | 0% | u | 3% | 20µM*
CN(C)Cc1ccccc1-c1nc(N(C)C)c2ccccc2n1 | i | -1% | 0% | u | 1% | 10µM*
